Laboratory results: PubChem BioAssay AID1159580 (chemical genetic matrix, 2015)
Values joined by “and” are separate entries in the source; they are usually repeats but may differ in a detail not shown here. Equal values may be shown once. The campaign covered roughly 5,500 compounds. About 2,000 (36%) were called active. Not shown: some 18% with an inconclusive outcome. Rule as the data show it: active = normalized growth mostly below about 0.91 (no sharp cut-off); inconclusive = no clear call, values can overlap the other calls; inactive = mostly above about 0.92. This is one part of the list.

Test: chemical genetic growth profiling, strain panel (AID 1159580);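 also: tested at 20 µM; growth read once vehicle control cultures reached saturation at 30 °C; 1 = growth at the plate median or of vehicle wells; lower values mean less growth of the strain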
Conditions: S. cerevisiae deletion strains, growth OD

Measured: normalized growth

C[C@H](N)[C@H](O)c1cccc(O)c1
inactive: locus YAL021C, strain ccr4, hits give low values 1 | locus YAL026C, strain drs2, hits give low values 1.01 | locus YAL030W, strain snc1, hits give low values 1 | locus YBL061C, strain skt5, hits give low values 1.01 | locus YBR009C, strain hhf1, hits give low values 1.02 | locus YBR021W, strain FUR4, hits give low values 1.04 | locus YBR023C, strain chs3, hits give low values 1.02 | locus YBR171W, strain sec66, hits give low values 1.02 | locus YBR229C, strain ROT2, hits give low values 0.992 | locus YBR231C, strain swc5, hits give low values 1 | locus YBR279W, strain paf1, hits give low values 1.01 | locus YCL011C, strain gbp2, hits give low values 1 | locus YCL016C, strain dcc1, hits give low values 1.02 | locus YCL029C, strain bik1, hits give low values 0.985 | locus YCL061C, strain MRC1, hits give low values 1.01 | locus YCL069W, strain vba3, hits give low values 0.994 | locus YCR088W, strain abp1, hits give low values 1 | locus YDL005C, strain med2, hits give low values 1.01 | locus YDL035C, strain GPR1, hits give low values 0.983 | locus YDL040C, strain nat1, hits give low values 1 | locus YDL074C, strain BRE1, hits give low values 1.04 | locus YDL101C, strain DUN1, hits give low values 0.997 | locus YDL185W, strain tfp1, hits give low values 0.957 | locus YDL192W, strain arf1, hits give low values 0.99 | locus YDR001C, strain nth1, hits give low values 0.999 | locus YDR069C, strain doa4, hits give low values 1.01 | locus YDR101C, strain arx1, hits give low values 1 | locus YDR137W, strain rgp1, hits give low values 1.03 | locus YDR150W, strain NUM1, hits give low values 0.981 | locus YDR159W, strain sac3, hits give low values 1.03 | locus YDR162C, strain NBP2, hits give low values 0.986 | locus YDR195W, strain ref2 1 | locus YDR297W, strain sur2, hits give low values 1 | locus YDR318W, strain mcm21, hits give low values 0.997 | locus YDR334W, strain swr1, hits give low values 0.999 | locus YDR335W, strain msn5, hits give low values 0.994 | locus YDR388W, hits give low values 0.987 | locus YDR392W, strain spt3, hits give low values 1.02 | locus YDR502C, strain sam2, hits give low values 1 | locus YEL003W, strain gim4, hits give low values 1.01 | locus YEL037C, strain rad23, hits give low values 1 | locus YEL061C, strain CIN8 (second series), hits give low values 0.992 | locus YEL061C, strain CIN8, hits give low values 0.988 | locus YER015W, strain faa2, hits give low values 1.01 | locus YER016W, strain bim1, hits give low values 1.01 | locus YER110C, hits give low values 0.973 | locus YER111C, strain swi4, hits give low values 1 | locus YER155C, strain BEM2 (second series), hits give low values 0.995 | locus YER155C, strain BEM2, hits give low values 1.01 | locus YER167W, strain BCK2, hits give low values 0.989 | locus YFR010W, strain ubp6, hits give low values 1.01 | locus YGL078C, strain dbp3, hits give low values 0.995 | locus YGL086W, strain mad1, hits give low values 1.01 | locus YGL167C, strain pmr1, hits give low values 1.02 | locus YGL173C, strain kem1, hits give low values 1.01 | locus YGL227W, strain vid30, hits give low values 1 | locus YGL240W, strain doc1, hits give low values 1.01 | locus YGL248W, strain PDE1, hits give low values 1.02 | locus YGL253W, strain hxk2, hits give low values 1.01 | locus YGR078C, strain PAC10, hits give low values 1.01 | locus YGR135W, strain pre9, hits give low values 0.942 | locus YGR252W, strain gcn5, hits give low values 1.04 | locus YHR013C, strain ard1, hits give low values 1.02 | locus YHR027C, strain rpn1, hits give low values 1.02 | locus YHR030C, strain SLT2, hits give low values 0.979 and 1.02 | locus YHR079C, strain IRE1 (second series), hits give low values 0.999 | locus YHR079C, strain IRE1, hits give low values 1.02 | locus YHR094C, strain hxt1, hits give low values 0.979 | locus YHR129C, strain ARP1, hits give low values 0.997 | locus YHR142W, strain chs7, hits give low values 1 | locus YHR200W, strain rpn10, hits give low values 0.987 | locus YIL066C, strain RNR3, hits give low values 1 | locus YIL073C, strain SPO22, hits give low values 0.828 | locus YIL125W, strain kgd1, hits give low values 0.988 | locus YIR030C, strain dcg1, hits give low values 0.982 | locus YJL092W, strain hpr5, hits give low values 1.01 | locus YJL095W, strain BCK1 (second series), hits give low values 1.01 | locus YJL095W, strain BCK1, hits give low values 1.01 and 1.04 | locus YJL115W, strain asf1, hits give low values 1.01 | locus YJL129C, strain trk1, hits give low values 0.995 | locus YJL134W, strain LCB3, hits give low values 0.985 | locus YJL154C, strain vps35, hits give low values 0.997 | locus YJL164C, strain tpk1, hits give low values 1.01 | locus YJL166W, strain qcr8, hits give low values 1 | locus YJL168C, strain set2, hits give low values 0.999 | locus YJL187C, strain SWE1 (second series), hits give low values 0.996 | locus YJL187C, strain SWE1, hits give low values 1.01 | locus YJR043C, strain POL32, hits give low values 1.04 | locus YJR066W, strain TOR1, hits give low values 0.991 | locus YKL009W, strain mrt4, hits give low values 0.987 | locus YKL068W, hits give low values 0.977 | locus YKL085W, strain MDH1 (second series), hits give low values 0.984 | locus YKL085W, strain MDH1, hits give low values 0.984 | locus YKL160W, strain elf1, hits give low values 1 | locus YKR001C, strain vps1, hits give low values 0.998 | locus YKR026C, strain gcn3, hits give low values 1.01 | locus YKR091W, strain srl3, hits give low values 0.998 | locus YLL001W, strain dnm1, hits give low values 1.01 | locus YLL026W, hits give low values 1 | locus YLL041C, strain sdh2, hits give low values 1.01 | locus YLR027C, strain aat2, hits give low values 1.01 | locus YLR039C, strain RIC1, hits give low values 0.968 | locus YLR058C, strain SHM2, hits give low values 0.983 | locus YLR102C, strain apc9, hits give low values 0.993 | locus YLR113W, strain HOG1, hits give low values 1.07 | locus YLR221C, strain rsa3, hits give low values 1.01 | locus YLR258W, strain gsy2, hits give low values 1 | locus YLR262C, strain YPT6 (second series), hits give low values 1.03 | locus YLR262C, strain YPT6, hits give low values 0.963 | locus YLR268W, strain sec22, hits give low values 1.01 | locus YLR320W, strain mms22, hits give low values 1.02 | locus YLR330W, strain CHS5, hits give low values 0.985 | locus YLR342W, strain FKS1 (second series), hits give low values 0.98 | locus YLR342W, strain FKS1, hits give low values 1.01 | locus YLR357W, strain rsc2, hits give low values 0.993 | locus YLR370C, strain arc18, hits give low values 1.01 | locus YLR371W, strain rom2, hits give low values 1 | locus YLR384C, strain iki3, hits give low values 1.01 | locus YLR418C, strain cdc73, hits give low values 0.983 | locus YML016C, strain PPZ1, hits give low values 0.995 | locus YML032C, strain rad52, hits give low values 1.01 | locus YML120C, strain ndi1, hits give low values 1.01 | locus YML124C, strain tub3, hits give low values 0.991 | locus YMR058W, strain fet3, hits give low values 1 | locus YMR078C, strain ctf18, hits give low values 0.985 | locus YMR125W, strain sto1, hits give low values 1 | locus YMR129W, hits give low values 1 | locus YMR205C, strain PFK2, hits give low values 1.03 | locus YMR223W, strain ubp8, hits give low values 0.971 | locus YMR231W, strain pep5, hits give low values 1.02 | locus YMR263W, strain SAP30, hits give low values 0.995 | locus YMR307W, strain GAS1, hits give low values 1 | locus YNL067W, strain RPL9B, hits give low values 1.02 | locus YNL071W, strain lat1, hits give low values 0.997 | locus YNL153C, strain GIM3, hits give low values 1.04 | locus YNL183C, strain NPR1, hits give low values 0.989 | locus YNL209W, strain ssb2, hits give low values 1.01 | locus YNL233W, strain BNI4, hits give low values 1.05 | locus YNL248C, strain rpa49, hits give low values 1.01 | locus YNL250W, strain rad50, hits give low values 0.993 | locus YNL271C, strain bni1, hits give low values 0.997 | locus YNL298W, strain CLA4, hits give low values 0.993 | locus YNL307C, strain MCK1, hits give low values 1 | locus YNL322C, strain KRE1 (second series), hits give low values 1.01 | locus YNR049C, strain mso1, hits give low values 1.01 | locus YNR052C, strain pop2, hits give low values 0.993 | locus YOL012C, strain htz1 1.01 | locus YOL147C, strain pex11, hits give low values 0.978 | locus YOR001W, strain rrp6, hits give low values 1.01 | locus YOR061W, strain CKA2, hits give low values 0.996 | locus YOR069W, strain VPS5, hits give low values 0.985 | locus YOR070C, strain gyp1, hits give low values 1.01 | locus YOR080W, strain dia2, hits give low values 1.02 | locus YOR083W, strain WHI5, hits give low values 1.01 | locus YOR106W, strain vam3, hits give low values 1.02 | locus YOR136W, strain idh2, hits give low values 1.01 | locus YOR144C, strain elg1, hits give low values 0.996 | locus YOR184W, strain ser1, hits give low values 0.989 | locus YOR231W, strain MKK1, hits give low values 1.06 | locus YOR265W, strain rbl2, hits give low values 1.01 | locus YOR270C, strain vph1, hits give low values 1.01 | locus YOR290C, strain snf2, hits give low values 1.03 | locus YOR316C, strain cot1, hits give low values 0.99 | locus YPL051W, strain arl3, hits give low values 1.01 | locus YPL055C, strain LGE1, hits give low values 1.06 | locus YPL078C, strain atp4, hits give low values 1.01 | locus YPL106C, strain sse1, hits give low values 1.03 | locus YPL240C, strain hsp82, hits give low values 1.01 | locus YPL256C, strain CLN2, hits give low values 1.04 | locus YPR119W, strain clb2, hits give low values 0.995 | locus YPR141C, strain kar3, hits give low values 0.978 | locus YPR163C, strain tif3, hits give low values 0.987 | locus YPR167C, strain met16, hits give low values 1 | strain wtn01, hits give low values 0.998
